Measured values as given in PubChem BioAssay AID628 (Vanderbilt High Throughput Screening Facility, 2007).
Screen size: about 64,000 compounds; about 2,200 (3.4%) were called active. The sample holds actives, similar compounds and a random draw of the others, so the mix is not that of the screen.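 How the source made its calls: active means calcium fluorescence response, raw or row-and-column corrected B-score, differing from the plate sample mean either way at a set confidence level, mostly lower; inactive means the rest.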

Target: Muscarinic acetylcholine receptor M1 (Rattus norvegicus) (UniProt P08482)
Assay: blocks the rat M1 muscarinic receptor response to acetylcholine (AID 628)
Details: CHO-M1 cells, Fluo-4 calcium, ACh EC80 antagonist mode; at 10 µM; hits give low values

Muscarinic acetylcholine receptor M1 (Rattus norvegicus), sequence (P08482 whole entry, looked up): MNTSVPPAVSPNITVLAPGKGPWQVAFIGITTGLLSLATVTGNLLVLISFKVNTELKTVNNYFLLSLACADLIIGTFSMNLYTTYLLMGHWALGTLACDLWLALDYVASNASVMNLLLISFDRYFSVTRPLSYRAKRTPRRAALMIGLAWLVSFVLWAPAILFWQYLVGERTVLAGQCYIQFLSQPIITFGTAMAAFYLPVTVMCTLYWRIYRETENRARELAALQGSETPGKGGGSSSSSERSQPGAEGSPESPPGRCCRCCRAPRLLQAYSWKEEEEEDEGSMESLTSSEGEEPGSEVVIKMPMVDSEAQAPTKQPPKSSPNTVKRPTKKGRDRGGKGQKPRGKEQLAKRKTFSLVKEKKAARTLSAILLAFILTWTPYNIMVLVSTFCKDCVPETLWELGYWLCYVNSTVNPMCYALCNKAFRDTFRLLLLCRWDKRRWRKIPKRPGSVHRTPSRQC

B-score, active:
N#CC1=C(N)Oc2n[nH]c(CSc3ccccc3)c2C12C(=O)Nc1ccccc12 (stereo not given) 2.72
CN(C)[C@@H]1C(=O)C(C(N)=O)=C(O)[C@@]2(O)C(=O)C3=C(O)c4c(O)ccc(Cl)c4[C@@H](O)[C@H]3C[C@@H]12 -15.3
Cc1ccc(S(=O)(=O)Nc2ccc3ncccc3c2)cc1 -3.27
COc1cccc(OCCOc2cccc(/C=N/n3cnnc3)c2)c1 -2.76
CN(C)CCOC(=O)C(c1ccccc1)C1(O)CCCC1 (stereo not given) -11.9
Fc1ccc2[nH]c3c(N4CCSCC4)ncnc3c2c1 -2.69
CCC(c1nnnn1C1CCCC1)N(Cc1cccs1)Cc1cc2cccc(C)c2[nH]c1=O (stereo not given) 1.98
COC(=O)c1ccc(NC(=O)CN(c2ccc(C)cc2)S(=O)(=O)c2c(C)n[nH]c2C)cc1 -1.39
O=C(NCCCN1CCCCCC1)C1CC(=O)N(C2CCCC2)C1 (stereo not given) -2.1
O=C(CCN1C(=O)COc2ccccc21)NCCCN1CCN(c2ccc(F)cc2)CC1 -2.15
CCOC(=O)N1CCN(C(=O)C2CCN(c3ncnc4c3sc3cccc(F)c34)CC2)CC1 -6.68
COc1ccccc1N1CCN(C(=O)c2cn(-c3ccccc3)nc2-c2cccnc2)CC1 1.85
Cc1c(C)c2cc3c4c(oc3c(C)c2oc1=O)CCCC4 -2.52
Cn1c(CCN2CCCCCC2)nc2cc(NC(=O)Nc3ccccc3)ccc21 -12.1
Cc1c(C(=O)Nc2ccccc2Cl)oc2ccc(S(=O)(=O)N3CCC4(CC3)OCCO4)cc12 2.7
O=C(NCC(F)(F)F)Nc1nnc(C(F)(F)F)s1 -1.96
c1ccc(-c2cc(-c3nnc4sc(-c5ccccn5)nn34)[nH]n2)cc1 -2.66

B-score, inactive:
Cc1cc(C)c2nc(SCCC#N)nc(C)c2c1 -0.0173
Cc1ccc(Nc2nc(CSc3nnnn3-c3ccccc3)cc(=O)[nH]2)cc1 -0.208
CCC(C)(C(=O)NC1CCCC1)N(C(=O)CNC(C)=O)c1ccc(C)cc1 (stereo not given) 0.0894
COc1ccccc1NC(=O)C1=C(C)Nc2nnnn2C1c1cccc(Br)c1 (stereo not given) 0.285
COCCNc1nc(-n2nc(C)cc2C)nc2sc3c(c12)CCCC3 -0.584
COc1ccc(C2C(C#N)=C(N)Oc3cc(N)ccc32)cc1OC (stereo not given) 0.645
CCCCN(CC)C(=O)CN(C)S(=O)(=O)c1cccc2nsnc12 -0.0458
OC(COc1cccc(OCC(O)CN2CCCC2)c1)CN1CCCC1 (stereo not given) -0.0676
CCOc1cc(S(=O)(=O)NCc2ccc3c(c2)OCO3)ccc1F 0.637
O=C(Nc1ccccc1F)C1C2C=CC3(O2)C1C(=O)N(c1cccnc1)C3C(=O)NC1CCCCC1 (stereo not given) 0.728
CCOc1ccc(C(=O)Nc2cc(OC)ccc2OC)cc1 0.223
CCc1ccc(-c2nnn(Cc3nn[nH]n3)n2)cc1 0.0832
COc1cc(OC)c(NC(=O)c2ccc(Br)o2)cc1Cl 0.263
Cc1nc(NCCN)c(C#N)c2c1COC(C)(C)C2 0.614
Cn1c(C(=O)NCCCN2CCCCC2)cc2sccc21 -1.16
COc1ccccc1Nc1ncc(C(C)=O)c(C)n1 -0.0613
N#Cc1ccccc1-n1c(N)c(C(=O)N2CCCC2)sc1=S 0.0882
COC(=O)C1=C(C)Nc2ncnn2C1c1ccco1 (stereo not given) 0.342
CCOC(=O)N1CCN(C(=O)C2CCN(S(C)(=O)=O)CC2)CC1 -0.427
CC1CCC(NS(=O)(=O)c2ccc3c(c2)n(C)c(=O)c(=O)n3C)CC1 (stereo not given) -0.853
CC1CCc2c(sc3c2C2=NS(=O)(=O)CCN2C=N3)C1 (stereo not given) -0.133
Cc1ccc(C)c2[nH]c(=O)c(CCNC(=O)CC(C)C)cc12 0.426
CCN1C(=O)c2cccc3c(N)ccc1c23 -0.102
Cc1noc(C)c1CSc1nnc2ccc3ccccc3n12 0.103
CC(C)C1C2=C(CC(C)(C)CC2=O)ON1c1ccccc1 (stereo not given) -0.269
C=CCNC(=O)C12CC3CC(C1)CC(C(=O)NCC=C)(C3)C2 0.561
O=C(CN1CCN(C2CCCCC2)CC1)Nc1ccccc1N1CCCCC1 -0.00297
CCOC(=O)CSc1nnc(NC(=O)c2cccc(S(=O)(=O)N3CCCC3)c2)s1 0.563
O=C(COC(=O)c1ccc2c(c1)OCCO2)NCc1ccccc1 0.116
Cc1nc(SCC(=O)Nc2cc(C)on2)c2c3c(sc2n1)CCCC3 -0.235
CC(=O)Nc1ccc(NC(=O)CN2CCCC(C)C2)c(Cl)c1 (stereo not given) -1.15
Cc1ccc(S(=O)(=O)Nc2ccccc2CNc2c(C)n(C)n(-c3ccccc3)c2=O)cc1 0.193
Cc1cccn2c(=O)c3cc(C#N)c(=O)n(CCCN4CCOCC4)c3nc12 -0.356
CC(C)CNS(=O)(=O)c1ccc(OCC(=O)Nc2ccc3c(c2)OCO3)c(Cl)c1 0.138
CC(=O)N1C(=O)C2(Nc3ccccc3N2)c2ccccc21 -0.00551
Cc1ccc(-n2nc3cc(Cl)c(NC(=O)c4ccco4)cc3n2)cc1 0.0365
COc1ccc(C(CC(=O)O)NC(=O)Cc2ccccc2)cc1 (stereo not given) -0.777
CC(=O)OC(C(=O)NC1CCCCC1)c1ccccc1 (stereo not given) 0.565
COc1cccc(-c2cc3nc4c(c(N5CCC6(CC5)OCCO6)n3n2)CCCC4)c1 -0.0679
Cn1c(=NC(=O)CSCC(=O)N2CCOCC2)sc2ccccc21 0.949
CCOC(=O)C1CCN(C(=O)Nc2ccc(Cl)cc2)CC1 -0.00301
CCCc1[nH]nc2c1C(c1ccc(Br)s1)C(C#N)=C(N)O2 (stereo not given) 0.255
CCOC(=O)C1(C(F)(F)F)N=C(N(C)C)OC(N(C)C)=N1 0.0434
CCCCOCCCNC(=O)c1ccccc1OCC 0.466
CC(C)OCCCNC(=O)C1CC(=O)N(C2CCCCCCC2)C1 (stereo not given) -0.0238
Cc1cc2cc(CN(Cc3cccs3)Cc3nnnn3CC3CCCO3)c(=O)[nH]c2cc1C (stereo not given) -0.714
Oc1ccc(Cl)cc1/C=N/c1nc2ccccc2[nH]1 0.265
CCCCNC(=O)CSc1nnc(-c2ccco2)n1C -0.326
Cc1ccccc1N1C(=O)C2ON(c3ccccc3)C(c3ccncc3)C2C1=O (stereo not given) -0.292
Cc1c(C(=O)NCC2CCCO2)sc2nc(-c3ccccc3)cn12 (stereo not given) 0.0376
CCCCNc1nc2c(c(=O)n(C)c(=O)n2C)n1Cc1cccc(OC)c1 -0.0697
Cc1ccc(NC(=O)CN(C)S(=O)(=O)c2cnc[nH]2)cc1C 0.0747
CC(=O)C1=C(O)C(=O)N(c2ccc(S(N)(=O)=O)cc2)C1c1ccccc1F (stereo not given) -0.56
CCOc1ccccc1C1CC(c2ccccc2)Nc2nc(N)nn21 (stereo not given) 0.59
O=C(CCCN1C(=O)C2C3C=CC(C3)C2C1=O)N1CCN(c2ccccc2)CC1 (stereo not given) -0.518
CCOC(=O)c1ccc(N2C(=O)CC(N3CCC(C(=O)OCC)CC3)C2=O)cc1 (stereo not given) -0.522
COc1ccc(C2C(C(=O)Nc3ccccc3OC)=C(C)Nc3nnnn32)c(OC)c1 (stereo not given) -0.00786
COC(=O)c1cn(-c2ccccc2)nc1-c1cccnc1 -0.00204
CC1CCCN(Cc2nc3c(c(=O)n(C)c(=O)n3C)n2Cc2cccc3ccccc23)C1 (stereo not given) 0.779
CC(NC(=O)Nc1ccccc1)c1ccccc1 (stereo not given) 0.2
C=CCOC(=O)C1=C(C)OC(N)=C(C#N)C1c1ccc(F)cc1 (stereo not given) 0.263
CCOc1cccc(C(=O)Nc2cccnc2)c1 1.02
CC(=NC1CCN(Cc2ccccc2)CC1)c1c(O)[nH]c(=O)[nH]c1=O -1.22
CCOc1cc(C(=S)N2CCOCC2)ccc1O -0.148
O=C(CN1CCN(c2ccc(F)cc2)CC1)Nc1cccc(C(F)(F)F)c1 -1.83
O=C(CCn1c(=O)[nH]c2ccccc2c1=O)NCCCN1CCN(c2cccc(Cl)c2)CC1 -1.14
CC(=O)CSc1nnc(CSc2ncccn2)n1C1CCCCC1 0.586
OC(COc1ccc2ccccc2c1)CN1CCOCC1 (stereo not given) -0.165
O=c1c2ccccc2oc2nc3n(c(=O)c12)CCCS3 0.0394
CCOC(=O)Cn1c(SC)nc2sc3c(c2c1=O)CC(C)(C)OC3 -0.00652
COc1ccc(C(=O)N(CCN2CCOCC2)CC(=O)NC2CCCC2)cc1OC -1.81
COc1ccc(-n2ncc3c(N4CCCc5ccccc54)ncnc32)cc1 0.508
Cc1ccc(-n2nc3c(c2NC(=O)CCC2CCCCC2)CS(=O)C3)cc1 (stereo not given) 0.299
